Sampled rows, rich in hits. Any-hit rate of the full collection: about 19%.
IL1B secr inh = qHTS for Inhibitors of Inflammasome Signaling: IL-1-beta AlphaLISA Primary Screen. THP-1 LPS/ATP IL-1B secretion, AlphaLISA, 16 h; active compounds read low. activity change, % at 57.5 µM. AID 743279, 2014. actives 4.7% (n = 360,000); in the data active means activity change below about -50%; inconclusive means mostly about -30% to -49%; further: on the % scale 0 is the no-effect control and ±100 the full control effect
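Secreted IL-1B measured by AlphaLISA bead assay after 16 h compound exposure of THP-1 cells; compounds (final up to 57.5 uM) added 1 h before LPS (250 ng/mL) and ATP (1.25 mM) stimulation; lower signal means less secretion.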
Chronic BCR inh = qHTS Assay to Find Inhibitors of Chronic Active B-Cell Receptor Signaling; ABC-DLBCL IkBa-CBG/CBR reporter, luminescence ratio, 4 h; Potency, µM (highest dose often 46.1 µM), without a hit: at the highest dose activity change, negative = inhibition, usual class: inhibitors; actives 0.05% (n = 340,000); active means well fitted inhibition curve with a large enough effect in the signal ratio, with a control signal flat, not every such curve was filed as active; inconclusive means small, poorly fitted or top-dose-only effect, or effect the other way, or a change in a side signal; the % refers to the signal ratio;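 further: potency means the concentration at half of the fitted maximal effect; plate controls were basal doxycycline-induced cells for no effect and cells given 10 µM MG132 for full effect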
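TMD8 ABC-DLBCL cells carrying doxycycline-inducible green luciferase fused to IkappaBalpha plus unfused red luciferase were exposed to compounds (up to 46 uM) for 4 hrs at 37C. Activity came from the overlap-corrected green/red luminescence ratio.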
SW480 rerep = A quantitative high throughput screen for small molecules that induce DNA re-replication in SW480 colon adenocarcinoma cells; SW480 DNA re-replication, Hoechst DNA content imaging, 48 h; Potency, µM (titrated, usually from 46.1 µM), for inactives: at the top dose re-replication activation, most hits filed as activators; actives 1.8% (n = 340,000); AID 624297, 2012; further: potency means the concentration at half of the fitted maximal effect; % of control where 0% means no effect; nearly all actives have a fitted effect of over 55% in size
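Hoechst fluorescence of nuclei (405 nm excitation, 500-530 nm emission) measured by plate-scanning imager after 48 hr compound exposure at 37 C; re-replication scored as increased number of nuclei with elevated intensity.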
TDP1 cell CPT = qHTS for Inhibitors of human tyrosyl-DNA phosphodiesterase 1 (TDP1): qHTS in cells in presence of CPT. chicken DT40 Tdp1-/-;hTDP1 cells + 20 nM CPT, ATP luminescence, 48 h. Potency, µM (top dose mostly 46.2 µM), inactives show at the highest dose activity change, negative = growth inhibition, actives largely listed as inhibitors. actives 12% (n = 420,000). AID 686979, 2013; further: potency means the concentration at half of the fitted maximal effect; on the % scale 0 is the no-effect control and ±100 the full control effect; nearly all actives have a fitted effect of over 55% in size
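Chicken DT40 Tdp1-/- cells complemented with human TDP1, 400 cells/well, exposed to compounds plus 20 nM camptothecin for at least 48 h at 37 C; viability read as ATP content by CellTiter-Glo luminescence.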
MCF10A rereplic = A quantitative high throughput screen for small molecules that induce DNA re-replication in MCF 10a normal breast cells; MCF 10A DNA re-replication, Hoechst nuclear intensity, 48 h; Potency, µM (titrated, usually from 46.1 µM), without a hit: top-dose activity, positive = re-replication, most hits filed as activators; actives 2.9% (n = 350,000); AID 624296, 2012; further: potency means the concentration at half of the fitted maximal effect; % of control where 0% means no effect; nearly all actives have a fitted effect of over 50% in size
DT40 TDP1 no CPT = qHTS for Inhibitors of human tyrosyl-DNA phosphodiesterase 1 (TDP1): qHTS in cells in absence of CPT; actives 15% (n = 420,000); DT40 Tdp1-/- hTDP1 cells, no CPT, ATP luminescence, 48 h; Potency, µM (series often up to 46.2 µM), for the others: at the highest dose activity change, negative = growth inhibition, most hits filed as inhibitors; further: potency means the concentration at half of the fitted maximal effect; on the % scale 0 is the no-effect control and ±100 the full control effect; nearly all actives have a fitted effect of over 55% in size
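A cellular qHTS used chicken DT40 cells lacking endogenous Tdp1 but carrying stably transfected human TDP1. Compounds were applied without camptothecin, and cell growth kinetics were judged by ATP-dependent luminescence after ≥48 hr.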
* marks the source's active call; other numbers are inactive results; u = inconclusive; x = no result shown. Unless noted, the call rests on the fitted dose curve; in most records, active means well fitted curve in the direction sought with a large enough effect; inconclusive means small, poorly fitted or top-dose-only effect, or another doubt; inactive means no such curve, though single readings can be large; an effect the other way counts as inactive or inconclusive.

SMILES	IL1B secr inh	Chronic BCR inh	SW480 rerep	TDP1 cell CPT	MCF10A rereplic	DT40 TDP1 no CPT
CC1(C)CC(=O)C=C(c2n[nH]nc2C2CC2)C1	-12	x	x	2%	x	-11%
COc1ccc(S(=O)(=O)N(CC(=O)NCCc2ccccc2)c2ccc(Cl)cc2)cc1	x	x	x	-26%	x	-20%
COc1ccc(N(C(=O)COc2ccccc2OC)S(=O)(=O)c2ccc(Cl)cc2)cc1	x	x	x	16µM*	x	23µM*
O=C(c1noc2c1CCCC2)N1CCc2c([nH]c3ccccc23)C1c1ccccn1 (stereo not drawn)	-27	12%	u	u	3%	u
Cc1ccc(OCCNC(=O)Cc2ccc(S(=O)(=O)N3CCOCC3)s2)cc1	0	5%	-6%	-16%	9%	-26%
COc1ccc(C(CC(=O)Nc2cc([N+](=O)[O-])ccc2OC)c2ccccc2)cc1 (stereo not drawn)	17	21%	-3%	16µM*	16%	u
CCCCNC(=O)Cn1c(SCc2ccccc2C)nc2ccncc21	x	x	x	-11%	x	u
CC(CCc1ccccc1)NC(=O)C1CCN(S(=O)(=O)c2ccc(F)cc2)CC1 (stereo not drawn)	-63*	7%	-12%	-13%	7%	-7%
CCOC(=O)c1ccccc1NC1c2ccccc2C(=O)N1c1cc(C)ccn1 (stereo not drawn)	2	10%	-2%	23µM*	u	u
OC[C@H](S)CS	x	x	17%	8.9µM*	9.4µM*	16µM*
CSc1ccc(CN(C)C(=O)c2ccc(S(=O)(=O)Nc3ccccc3)cc2)cc1	-50*	-6%	2%	18µM*	25%	21µM*
CCOC(=O)N1CCN(C(=O)CNC(=O)c2nn(-c3ccc(OC)c(OC)c3)c(=O)c3ccccc23)CC1	22	-1%	-2%	-24%	-9%	u
Cc1cc2c(cc1C)NC(C)CC(=O)N2 (stereo not drawn)	-1	x	2%	-3%	1%	-12%
Cc1nn(-c2ccccc2)c(C)c1C(=O)OCC(O)=C(C#N)c1nc2ccccc2[nH]1	20	x	u	6%	18µM*	u
O=c1cc(-c2ccc(O)cc2)oc2ccc3ccccc3c12	-22	u	20%	u	18µM*	16µM*
C/C=C1\NC(=O)[C@H](C)NC(=O)[C@@H](NC(=O)[C@@H](Cc2ccc(O)cc2)NC(=O)[C@@H](NC(=O)/C(C)=C/C)C(C)C)[C@@H](C)OC(=O)[C@H](CCCCc2ccc(O)cc2)NC(=O)[C@@H](CCC(=O)O)NC1=O	23	3%	-41%	8%	5%	0%
Oc1ccc(/C=N/NC(=S)NCc2ccco2)cc1	-14	u	-5%	-7%	-3%	-11%
COc1ccc(C2c3c(-c4ccccc4)n[nH]c3C(=O)N2c2ccc(C(=O)O)cc2)c(OC)c1 (stereo not drawn)	x	x	x	0%	x	-2%
CCCn1c(NC(=O)c2cccc(C)c2C)nc2ccccc21	9	u	u	13µM*	u	15µM*
CCOC(=O)N=Nc1c(O)n(CC(=O)OC)c2ccccc12	8	-3%	0%	2%	18%	4%
Cc1nc(-c2ccc(S(=O)(=O)Nc3ccc(Br)cc3Cl)s2)cs1	8	u	-1%	-4%	u	-2%
Cc1nn(Cc2c(F)c(F)c(F)c(F)c2F)c(C)c1NC(=O)c1c([N+](=O)[O-])c(C)nn1C	-5	5%	6%	u	6%	u
CCC1(c2ccc(F)cc2)NC(=O)N(CC(=O)Nc2cc(S(=O)(=O)N(C)C)ccc2Cl)C1=O (stereo not drawn)	27	-8%	1%	u	2%	u
CC(C)(C)C(=O)Nc1ccc(/C=C/C(=O)c2ccco2)cc1	-102*	u	24%	u	u	u
Cc1ccc(S(=O)(=O)N2CCCC2CNC(=O)C(=O)Nc2ccc(F)cc2)cc1 (stereo not drawn)	-8	u	u	21µM*	u	16µM*
SMILES	IL1B secr inh	Chronic BCR inh	SW480 rerep	TDP1 cell CPT	MCF10A rereplic	DT40 TDP1 no CPT
CC(C)(C)c1cn(-c2ccc(Cl)cc2)c(=S)[nH]1	8	0%	3%	u	6%	u
COc1ccccc1-c1cc(C(F)(F)F)nc(S(=O)(=O)CCCC(=O)Nc2cccnc2Cl)n1	-110*	u	u	2.1µM*	u	4.6µM*
O=C(CCc1c[nH]c2ccccc12)N1CCN(S(=O)(=O)c2ccc(F)cc2)CC1	-13	5%	-68%	-5%	7%	u
O=C(/C(=C/O)N=Nc1ccccc1Cl)c1ccccc1	-99*	17%	0%	u	u	u
Cc1ccc(N=c2c([N+](=O)[O-])nn(-c3ccc(Cl)cc3)n2O)cc1C	23	1%	-4%	1%	-5%	7%
CCOC(=O)c1c2c3c(cccc3[nH]c1=O)C(=O)c1ccccc1-2	-6	1%	-10%	-9%	0%	-2%
COC(=O)c1cc2occc2n1CC(=O)Nc1ccc(C(C)C)cc1	x	x	x	u	x	-28%
Cc1ccc(OCC(=O)Oc2c(C)cccc2C)cc1	7	7%	0%	-6%	-4%	-5%
CN(C)c1ncnc2c1ncn2[C@H]1CN(Cc2cccnc2)C[C@@H](CO)O1	0	x	x	-10%	x	1%
CNC(=O)c1sc2ncccc2c1-n1cccc1	x	x	x	-22%	x	u
CCOC(=O)c1c(NC(=O)c2ccccc2)sc2c1CCc1ccccc1-2	25	3%	u	u	21µM*	u
Cc1ccc(CN=c2c([N+](=O)[O-])nn(-c3ccc4c(c3)OCCO4)n2O)cc1	-26	u	0%	u	-4%	23µM*
O=C(Nc1cc(C(F)(F)F)ccc1-n1cncn1)c1ccc([N+](=O)[O-])o1	-94*	0%	9.2µM*	10µM*	u	21µM*

Assay outcomes deposited in PubChem by National Center for Advancing Translational Sciences (NCATS).
